Screening results as filed in PubChem BioAssay.
UBC13 inh: UBC13 polyubiquitin chain formation inhibitors, primary screen, biochemical, TR-FRET, uHTS. Ubiquitin-conjugating enzyme E2 N (Homo sapiens), P61088. inhibition, % at 20 µM. actives 0.47% (n = 330,000). AID 485273, 2010; in the data active means inhibition above about 45%, passing the limit was not always enough; inconclusive means no clear call, values can overlap the other calls
Yeast superoxide: reduction of superoxide in aged yeast, primary screen, HTS; S. cerevisiae aged cells, superoxide DHE fluorescence; active compounds read low; superoxide response (% of plate mean), % at 10 µM; actives 0.18% (n = 330,000); AID 2690, 2010;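 active means superoxide response under a set limit, about three screen SD below normal, cut at about 65% in these data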;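 further: yeast aged for seven days with compound at 30 °C before DHE staining; 100% = average MFI of all compound-treated wells on the plate with controls excluded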
dFosB activator: activators of delta FosB homodimer, primary screen, biochemical, fluorescence polarization, TAMRA-CDK5 oligo, single point | activation, % at 25 µM | AID 493131, 2011 | Protein FosB (Mus musculus), P13346 | actives 0.99% (n = 340,000) | purified delta FosB; percent of positive-control signal above neutral wells;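 active means mean activation above about 17%, with every replicate also reaching it, limit read from the data, passing the limit was not always enough; inconclusive means only one of the two conditions met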
Target sequence (P13346 whole entry, looked up): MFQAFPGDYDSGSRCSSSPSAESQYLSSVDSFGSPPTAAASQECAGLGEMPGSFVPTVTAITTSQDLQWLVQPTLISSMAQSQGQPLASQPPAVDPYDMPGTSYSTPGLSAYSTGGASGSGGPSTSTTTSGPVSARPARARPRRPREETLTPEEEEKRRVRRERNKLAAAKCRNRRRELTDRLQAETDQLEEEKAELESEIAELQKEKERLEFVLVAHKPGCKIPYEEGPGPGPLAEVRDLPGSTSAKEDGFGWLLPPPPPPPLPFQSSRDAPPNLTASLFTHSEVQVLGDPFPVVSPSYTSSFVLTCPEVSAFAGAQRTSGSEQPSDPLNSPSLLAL
GRIN3A LBD mod: binders of NR3A ligand-binding domain, primary screen, biophysical, differential scanning fluorimetry, uHTS | NR3A LBD differential scanning fluorimetry, Tm shift; 0% = protein alone, 100% = glycine-bound protein | Tm shift relative to glycine control, % at 25 µM | actives 2.5% (n = 340,000) | AID 1259313, 2017;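 active means melting temperature shift of at least 10% of the positive control shift, at one fixed dose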
NALP1 yeast inh: NALP1 inflammasome inhibitors in reconstituted yeast, colorimetric, S. cerevisiae, triplicate retest; S. cerevisiae NALP1/ASC/caspase-1 growth, X-gal OD620, 72 h; inhibition, % at 10 µM; actives 0.61% (n = 280,000); AID 2071, 2009; in the data active means inhibition mostly above about 24%, no sharp cut-off; inactive means mostly below about 32%
* hit, by the source's call; ? = inconclusive; . = not tested or not shown. A selection: hits, their analogues and other compounds. The true share with any hit is near 4.3%.

SMILES | UBC13 inh | Yeast superoxide | dFosB activator | GRIN3A LBD mod | NALP1 yeast inh
O=C(c1cc2ccccc2o1)N1CCN(C/C=C/c2ccccc2)CC1 | -3.9 | 94.3 | -12.5 | -1.3 | 43.6*
CC1=C(C(=O)Nc2ccccc2C(=O)NC2CCCCC2)SCCO1 | -0.2 | 113.2 | -11.4 | -2.4 | 17.6
N#Cc1ccc(/C=C/C(=O)c2ccccc2)cc1 | 4.4 | 98.0 | -1.0 | 12.1* | 9.4
COc1ccc(S(=O)(=O)NN(C)C(=O)c2nn(-c3ccccc3)ccc2=O)cc1 | 1.3 | 94.2 | -6.6 | 0.0 | 10.5
COc1ccc(NC(=O)c2ccc(NC(=O)c3cccs3)cc2)cc1 | -6.1 | 76.9 | -1.9 | 25.6* | 31.9
Cc1ccc(C)c(NC(=O)C(OC(=O)c2ccc(NC(=O)CC#N)cc2)c2ccccc2)c1 (stereo unspecified) | -1.4 | 119.8 | 5.5 | 5.8 | .
CC(C)Cc1ccc(C(C)NC(=O)Cc2ccc(S(=O)(=O)N3CCOCC3)s2)cc1 (stereo unspecified) | 3.7 | 92.8 | -10.5 | -4.1 | .
Cc1ccc(S(=O)(=O)N(C(=O)c2ccncc2)c2ccc(OC(=O)c3ccncc3)c3ccccc23)cc1 | 0.9 | 119.1 | 2.6 | 3.6 | 48.1*
CN(CC(=O)Nc1ccc(Cl)cc1)C(=O)CCc1c[nH]c2ccccc12 | 8.1 | 109.3 | -6.5 | -1.7 | 24.1
O=c1cc(-c2ccc(O)cc2)oc2cc(O)cc(O)c12 | 28.8 | 123.2 | -27.3 | 17.4* | .
CC(C)C(NC(=O)C(C)N1C(=O)c2ccccc2C1=O)c1ccccc1 (stereo unspecified) | 5.2 | 101.7 | -2.7 | 1.5 | 12.7
COc1ccc2c(c1)Cc1sc(NC(=O)c3cccs3)nc1-2 | -18.0 | 119.3 | 8.8 | 25.3* | 31.2
CC(C)CNS(=O)(=O)c1ccc(CCC(=O)N2CCC(C(N)=O)CC2)cc1 | -5.2 | 111.0 | 1.9 | 2.4 | -14.8
O=C(NCC(=O)N(c1cccnc1)C(C(=O)NC1CCCCC1)c1ccccc1F)c1ccco1 (stereo unspecified) | -5.6 | 100.5 | -10.1 | -0.9 | 5.9
CCOC(=O)c1ccccc1NC(=O)COC(=O)CCNS(=O)(=O)c1cccs1 | 6.9 | . | -4.6 | 2.6 | .
CCCCn1c(SCC(=O)c2ccc(O)c(O)c2)nc2ccsc2c1=O | -6.8 | 95.9 | -5.0 | 24.9* | 26.3
CCCCn1c(/C=C/c2ccco2)nc2ccccc21 | -2.1 | 107.4 | -4.8 | -3.2 | 54.9*
CC1(C)O[C@@H]2[C@H](O1)[C@@H](COS(=O)(=O)O)O[C@H]2n1c(=S)[nH]c2c(=O)[nH]c(N)nc21 | -6.8 | 101.3 | -5.5 | 2.4 | .
Cc1cccc(/C=N/NC(=O)Cc2ccc(Cl)cc2)c1O | 7.6 | 101.0 | 3.7 | 1.6 | 5.6
CCOc1ccc(C(=O)OCC(=O)NCCNC(=O)COC(=O)c2ccc(OCC)cc2)cc1 | -4.5 | 104.9 | 3.2 | 14.4* | 15.5
CCOC(=O)CN1C(=O)N[C@@H](c2ccco2)C(C(=O)OC)=C1C | -17.8 | 100.7 | 0.3 | -0.9 | .
Cc1cc(C)c(NC(=O)COC(=O)c2nc3nccc(C)n3n2)c(Cl)c1 | 12.5 | 111.5 | -3.8 | 1.8 | .
CN(/N=C/c1ccc(O)cc1O)c1ncc(C(F)(F)F)cc1Cl | -7.3 | 103.6 | -14.5 | 25.9* | 7.3
Cc1sc2nc(CSc3nc4ccccc4s3)[nH]c(=O)c2c1C | 7.5 | 107.7 | . | . | 36.2*
CC1(C)C(=O)Nc2ccccc2N1C(=O)COC(=O)Cc1ccc(Cl)c(Cl)c1 | 3.9 | 89.5 | -14.9 | -9.6 | .
COc1ccc2nc3oc(C(=O)NCc4cccs4)cc3cc2c1 | 10.5 | 82.1 | 59.8* | -3.0 | -3.0
COc1cc(/C=C/C(=O)OCC(=O)Nc2ccc3c(c2)OCO3)ccc1O | -17.9 | 114.0 | -4.9 | -2.9 | .
CCOC(=O)CC(=O)CSc1nc2c(c(C)c1C#N)CCC2 | 6.0 | 104.7 | -2.1 | 19.9* | -0.8
COc1cc2c(cc1OC)CN(c1nc(-c3cccnc3)nc3ccccc13)CC2 | 17.4 | 96.7 | 33.5* | -12.4 | 22.8
